According to PubChem BioAssay (Tox21):
Results filed as inconclusive are left out. A number with no mark means an inactive call. The source made the active and inactive calls. Calls come from the whole dose curve; as a rule, active = well fitted cell-killing curve with a large enough effect in the repeat runs; inconclusive = weak or mixed curves, or effect the other way; inactive = flat fitted curve, though single readings scatter.

Test: qHTS RealTime-Glo MT Cell Viability Assay in HEK293 cells - 8 hour (AID 1224887); note: top concentration of the series differs between compounds; nearly all actives have a fitted effect of over 50% in size
Settings: RealTime-Glo luminescence; series mostly up to 76.8 µM
From the text: U.S. Tox21 Program National Center for Advancing Translational Sciences [NCATS] NIH Chemical Genomics Center [NCGC] U.S. Environmental Protection Agency [EPA] National Institutes of Environmental Health Sciences [NIEHS] National Toxicology Program [NTP] U.S. Food and Drug Administration [FDA] Tox21 Assay Overview: Measure of cell viability is critical in the cell-base assay. Analysis of cell viability is necessary for the characterization of cell responses to cytotoxic drugs and environmental stress. A RealTime-Glo MT Cell Viability Assay to monitor cell viability in real time of continues cell culture during 40 hours of compound treatment was used to screen Tox21 10K library compounds in Hek293 cells. The RealTime-Glo MT Cell Viability Assay is a nonlytic, homogeneous, bioluminescent method to measure cell viability in real time using a simple, plate-based method. The assay involves adding NanoLuc luciferase and a cell-permeant prosubstrate to cells in culture. Viable cells reduce the proprietary prosubstrate to generate a substrate for NanoLuc luciferase. This substrate diffuses from cells into the surrounding culture medium, where it is rapidly used by the NanoLuc Enzyme to produce a luminescent signal. The signal correlates with the number of viable cells, making the assay well suited for cytotoxicity studies.
Tox21 Assay Protocol Summary: The mixture of Hek293 cell suspension and reagents were dispensed at 600cells/6 ul/well in 1536-well tissue culture treated black solid bottom plates using a Multidrop dispenser. After the assay plates were incubated at a 37 C/5% CO2 incubator for 5 hours, 23 nL of compounds dissolved in DMSO, positive and negative controls was transferred to the assay plate by a pintool work station. The plates were incubated at 37 C for 40 hours. The luminescence intensity were measured at 0h, 8h, 16h, 24h, 32h and 40h time points using ViewLux plate reader during compound treatment.
% is set by controls: 0 for no effect and ±100 for the full control effect.

Which outcome does the source give for `Clc1cc(Cl)c(Cl)c(Cl)c1Cl` here?
The outcome was “inactive”.

Which outcome does the source give for `N[C@H]1C(O)O[C@H](CO)[C@@H](O)[C@@H]1O` (stereo not given in full) here?
The outcome was “inactive”.

Which outcome does the source give for `CCOC(=O)c1ccc(N(C)C)cc1` here?
Its outcome is “inactive”.

For `CCCCCCCCCCCCCCCCN(C)C`, which activity change, negative = cytotoxicity is on record?
Its activity change, negative = cytotoxicity is 5.23% [at 6.97 µM].

For `O=Cc1ccccc1S(=O)(=O)O`, which outcome is on record?
Its outcome is “inactive”.

With `CCCCCCCC(=O)N(C)C` as the molecule, how does the outcome read?
The outcome was “inactive”.

With `CN(C)c1ccncc1` as the molecule, how does the outcome read?
The outcome was “inactive”.

With `CC(=O)SC[C@@H](C)C(=O)N1CCC[C@H]1C(=O)N[C@@H](Cc1ccccc1)C(=O)O` as the molecule, how does the outcome read?
The outcome was “inactive”.

Which outcome does the source give for `C/C=C/C(=O)CCCC` here?
The outcome was “inactive”.

Which outcome does the source give for `CC12CCCC=C1C(=O)OC2=O` (stereo not given) here?
The outcome was “inactive”.

Which outcome does the source give for `O=C(c1ccccc1)c1cccc(O)c1` here?
Its outcome is “inactive”.

With `C=C(C)C(=O)OCCOC1CC2CC1C1C=CCC21` (stereo not given) as the molecule, how does the outcome read?
The outcome was “inactive”.

For `CCCC[O][Al]([O]CCCC)[O]CCCC`, which outcome is on record?
The outcome was “inactive”.

Which outcome does the source give for `Cc1ccc2cccnc2c1` here?
Its outcome is “inactive”.

Which outcome does the source give for `CCCCCCCCOCCC#N` here?
Its outcome is “inactive”.

With `CCN(CC)CC` as the molecule, how does the outcome read?
Its outcome is “inactive”.

For `COC(C)(C)CC(C)=O`, which outcome is on record?
Its outcome is “inactive”.

For `Cc1ccc(OC(=O)CC(C)C)cc1`, which outcome is on record?
Its outcome is “inactive”.

For `CCCCC(CC)COC(=O)CC#N` (stereo not given), which outcome is on record?
The outcome was “inactive”.

With `CC[N+](C)(CC)CC` as the molecule, how does the outcome read?
The outcome was “inactive”.

Which outcome does the source give for `COC(=O)c1ccccc1Cl` here?
Its outcome is “inactive”.

For `O=C(O)/C=C(\CC(=O)O)C(=O)O`, which outcome is on record?
The outcome was “inactive”.

With `CCCCCC(=O)CC` as the molecule, how does the outcome read?
The outcome was “inactive”.

With `CSC(=O)c1cccc2nnsc12` as the molecule, how does the outcome read?
Its outcome is “inactive”.

With `CCCCC(O)/C=C(C)/C=C/C=C/C(=O)N1CCCC1=O` (stereo not given) as the molecule, how does the outcome read?
Its outcome is “inactive”.

Which outcome does the source give for `CC1(C)C(=O)C(C)(C)C1=O` here?
The outcome was “inactive”.

Which outcome does the source give for `C=CC(C)(CCC=C(C)C)OC(=O)C(C)C` (stereo not given) here?
Its outcome is “inactive”.

Which outcome does the source give for `CCC(C)(C)C` here?
Its outcome is “inactive”.

Which outcome does the source give for `O=C1c2ccccc2C(=O)N1CO` here?
Its outcome is “inactive”.

Which outcome does the source give for `C[C@H]1COc2c(C3(N)CC3)c(F)cc3c(=O)c(C(=O)O)cn1c23` here?
The outcome was “inactive”.

With `CCCCCCC(=O)c1ccccc1` as the molecule, how does the outcome read?
The outcome was “inactive”.

With `C[C@@H]1CCC[C@H](C)N1CCCC(O)(c1ccccc1)c1ccccn1` (stereo not given in full) as the molecule, how does the outcome read?
The outcome was “inactive”.

Which outcome does the source give for `CCCCCCCCCCCBr` here?
Its outcome is “inactive”.

For `C[C@]12C=CC(=O)C=C1[C@@H](F)C[C@@H]1[C@@H]2[C@@H](O)C[C@@]2(C)[C@H]1CC[C@]2(O)C(=O)CO`, which outcome is on record?
The outcome was “inactive”.

For `C=CCCCCCCCCCCCCCC`, which activity change, negative = cytotoxicity is on record?
Its activity change, negative = cytotoxicity is -3.89% [at 15.8 µM].

With `CCCCN1C(=O)c2ccccc2C1=O` as the molecule, how does the outcome read?
The outcome was “inactive”.

For `CCCc1ncc(C(=O)O)s1`, which outcome is on record?
The outcome was “inactive”.

With `O=CN1CCCCC1` as the molecule, how does the outcome read?
The outcome was “inactive”.

Which outcome does the source give for `O=C(O)Cc1c(Cl)ccc(Cl)c1Cl` here?
The outcome was “inactive”.

With `COC(=O)c1ccc(C(=O)O)cc1` as the molecule, how does the outcome read?
Its outcome is “inactive”.
